Drawing on PubChem BioAssay (NCI), this text covers growth inhibition for 14 compounds.

The assay in a line: NCI Yeast Anticancer Drug Screen. Data for the mec2-1 strain (AID 157). The conditions noted are these: S. cerevisiae mec2-1 strain, active compounds read high. The protocol: Growth inhibition of yeast strains with defined genetic alterations is measured as a screen for potential anti-cancer activity. Selected strains with alterations in DNA damage repair or cell cycle control were exposed to compounds and growth inhibition was measured relative to vehicle treated controls. The strain used in this assay is mec2-1

Where [1] appears, read: at 5.0 µM (retest, dose inferred, filed as 0.5).
[2] abbreviates: at 50.0 µM (retest, dose inferred, filed as 5.0).

Molecules are shown by their SMILES. The panel holds about 79,000 compounds, 15% with a hit somewhere; the sample as a whole holds those more often. Values without a mark were called inactive. The source made the active and inactive calls. Cut-off read from the data, not from the text of the source: active = growth inhibition above about 70%; inactive = the rest.

Regarding `CC1CCCC(C(c2c[nH]c3ccccc23)c2c[nH]c3ccccc23)C1=O` (configuration not stated), the growth inhibition is, setting by setting: under setting [1], 1%; under setting [2], 98% (active); (at 50.0 µM) 58.6%.
The like results for `N=c1n(CC(=O)NC23CC4CC(CC(C4)C2)C3)c2ccccc2n1Cc1ccc(Cl)cc1` were, in that order, 13%, 13% and 93.3% (active).
The like results for `c1ccc2c(O[Si](Oc3cccc4ccccc34)(Oc3cccc4ccccc34)Oc3cccc4ccccc34)cccc2c1` were, in that order, 0%, 87% (active) and 97.7% (active).
For `N=C(N)Cc1ccc(NC(=O)c2ccc(C(=O)Nc3ccc(CC(=N)N)cc3)cc2)cc1` the same measures were 2%, 14% and 34.2%.
Consider `CCOC(=O)c1cccc(C)c1C(=O)c1ccc(C)cc1C`, for which the growth inhibition reads like this: under setting [1], 4%; under setting [2], 79% (active); (at 50.0 µM) 79.3% (active).
The like results for `O=C(Cc1nc2ccccc2s1)Nc1ccc2ccccc2c1` were, in that order, 18%, 99% (active) and 98.5% (active).
The like results for `O=C(C1=NNC(c2ccccc2)C1C(=O)c1ccccc1)c1ccccc1` (configuration not stated) were, in that order, -7%, 65% and 30.6%.
On to `O=C1OC(=O)c2ccc(S)c3cccc1c23`, for which the growth inhibition runs as follows: under setting [1], -25%; under setting [2], 85% (active); (at 50.0 µM) 61.2%.
For `Cc1cc2c(cc1C)[n+]([O-])c(-c1c(Cl)cccc1Cl)c(N)[n+]2[O-]` the same measures were 27%, 98% (active) and 45.2%.
The like results for `Cc1ccc(C2(c3ccc(F)cc3)OC(=O)c3ccccc32)c(O)c1` (configuration not stated) were, in that order, 13%, 99% (active) and 88.7% (active).
`COC1OC2=CCC3C(=O)NC(=O)C3C2[C@H](OCc2ccccc2)C1OCc1ccccc1` (some centres not stated): the growth inhibition is -13% under setting [1], 99% (active) under setting [2] and 99.7% (active) (at 50.0 µM).
Regarding `N#CC(C#N)C(c1ccccc1)c1ccccc1`, the growth inhibition was 6% under setting [1], 20% under setting [2] and 17.9% (at 50.0 µM).
For `Nc1ncnc2c1c(-c1ccc(Cl)cc1)cn2-c1ccccc1` the same measures were 11%, 52% and 30.1%.
For `O=C(CC(=O)c1ccccc1)CC(=O)c1ccccc1` the same measures were 24%, 85% (active) and 68.5%.
